In PubChem BioAssay AID2314 (National Center for Advancing Translational Sciences (NCATS), 2010):
The campaign covered roughly 300,000 compounds. About 37,000 (12%) were called active. No stated cut-off is given here; in the data, active means max response mostly above about 13% (no sharp cut-off); inactive means mostly below about 14%. What follows is part of a selection rich in actives, with near analogues and random picks from the rest.

Experiment: Cycloheximide Counterscreen for Small Molecule Inhibitors of Shiga Toxin; further: read at 38.3 µM for the half of the compounds with a filed dose; 0% is about no effect
Conditions: cell reporter, cycloheximide protein synthesis inhibition counterscreen; hits give high values

Structure (SMILES)	max response
CCc1nonc1NC(=O)c1oc2ccc(Cl)cc2c1C	-1.57% (inactive)
C/C(=N\NC(=O)C1(C)CC1(Br)Br)c1ccc(C)cc1C (stereo unspecified)	12.6% (inactive)
CSc1nc(-c2ccco2)nn1C(=O)c1ccccc1Cl	1.46% (inactive)
O=C(Nc1nc2ccccc2s1)c1ccc2c(c1)OCO2	16.2% (active)
CC(=O)Nc1ccc(S(=O)(=O)N2CCN(c3ccc([N+](=O)[O-])c(NCCN4CCOCC4)c3)CC2)cc1	-3.02% (inactive)
Cc1ccc(CN(C)Cc2cc(=O)oc3cc(C)c(Cl)cc23)cc1	8.9% (inactive)
Cn1c(=N)n(CC(O)c2cccs2)c2ccccc21 (stereo unspecified)	-3.56% (inactive)
O=C(NCCc1ccccc1)C1CCC(Cn2c(=O)c3ccccc3n(Cc3cccnc3)c2=O)CC1 (stereo unspecified)	-1.63% (inactive)
O=C(N/N=C/c1coc2ccccc2c1=O)c1cc2ccccc2o1	13.8% (inactive)
Nc1cc(N2CCCCCC2)c2nonc2c1[N+](=O)[O-]	-1.67% (inactive)
Cc1cc(SCC(=O)NCCN2C(=O)CSC2=O)nc2ccccc12	0.645% (inactive)
COc1ccc(-c2c(C)cc3oc(=O)cc(-c4ccccc4)c3c2C)cc1C=O	19.9% (inactive)
CCCc1cc(-c2nc(-c3ccc(C)cc3)cs2)ccn1	39.7% (active)
COC(=O)C(C)n1cnc2c(nnn2-c2cccc(Cl)c2)c1=O (stereo unspecified)	-1.58% (inactive)
COCCCN1C(=O)C(=O)/C(=C(/O)c2ccc(S(=O)(=O)N3CCOCC3)cc2)C1c1ccc(F)cc1 (stereo unspecified)	-2.34% (inactive)
Cc1nc(C)c(C(=O)Nc2ccc(C)c(F)c2)o1	5.75% (inactive)
O=C(O)CC1=C(Nc2ccccc2)C(=O)N(c2ccccc2)C1c1ccc(Cl)cc1 (stereo unspecified)	38.1% (active)
O=C(Nc1ccc(C(=O)O)c(O)c1)c1ccccc1	-3.21% (inactive)
S=c1[nH]c2ccccc2c2ccccc12	1.83% (inactive)
COc1ccc(Br)cc1CN(C)CC(=O)Nc1cc([N+](=O)[O-])ccc1OC	-1.88% (inactive)
CC1CCN(S(=O)(=O)c2ccc(NC(=O)C3CC(=O)N(c4ccccc4)C3)cc2)CC1 (stereo unspecified)	-2.49% (inactive)
Cc1ccc2[nH]cc(CCCN3C(=O)c4ccccc4C3=O)c2c1	10.1% (active)
Cc1ccc(OS(=O)(=O)c2ccc(-c3csc(C)n3)s2)c(C)c1	1.06% (inactive)

Structure (SMILES)	max response
O=S(=O)(c1ccc(F)cc1)n1ccc(-c2cnc(-c3ccccc3)s2)n1	1.13% (inactive)
CC(=O)c1ccc2c(c1)c1ccccc1n2CC(C)C	3.09% (inactive)
O=C(COC(=O)c1ccncc1)c1ccccc1	18.7% (active)
O=C(c1cccs1)N1CCN(C(=O)N2CCOCC2)CC1	-2.36% (inactive)
COc1ccc(N2CCN(C(=O)CN3C(=O)COc4ccccc43)CC2)cc1	-4.68% (inactive)
O=C(c1cccs1)N(Cc1cc2ccccc2[nH]c1=O)CC1CCCO1 (stereo unspecified)	-1.8% (inactive)
Fc1ccccc1OCCSc1nc2ccccc2o1	26.3% (active)
Cc1nc(Cl)cc(N/N=C/c2ccccc2)n1	9.02% (active)
Cc1ccc(NC(=O)[C@H](Cc2ccccc2)NC(=O)C2CCNCC2)cc1	-1.28% (inactive)
Cc1ccc(NC(=O)CC(=O)Nc2ccc(C)cc2)cc1	-2.02% (inactive)
CN(c1cccc(NC(=O)c2ccc(CN3CCc4ccccc4C3)cc2)c1)S(C)(=O)=O	-1.55% (inactive)
COc1ccc(C)cc1NC(=O)CNCc1cccs1	8.07% (inactive)
CCOC(=O)/C(=N\Nc1ccccc1[N+](=O)[O-])c1csc(Nc2ccccc2)n1	11.6% (inactive)
CC(=O)N1CCCc2cc(S(=O)(=O)N3CCCC(C(=O)NCc4ccc(Cl)cc4)C3)ccc21 (stereo unspecified)	-1.26% (inactive)
CCC(=O)/C(=C(/O)c1ccccc1)c1nc2ccccc2[nH]1	31% (active)
COc1cc(OC)c(C(=O)NC2CCCCCC2)cc1OC	-2.09% (inactive)
COc1ccccc1N1CCN(C(=O)CSc2nnc(-c3ccoc3C)o2)CC1	-1.64% (inactive)
CC(C)CCn1c(=O)c2c(nc3n2CCCN3Cc2ccccc2)n(C)c1=O	-1.82% (inactive)
O/N=C(\C[n+]1ccccc1)c1ccc(Br)cc1	-6.18% (inactive)
CCC1CCCCN1C(=O)Nc1cccc(NC(=O)N2CCCCC2CC)c1 (stereo unspecified)	4.95% (inactive)
N#Cc1ccc(CSc2nnc3ccccn23)cc1	5.39% (inactive)
CN(CCc1ccccn1)C(=O)c1ccc(OC2CCN(Cc3ccccn3)CC2)cc1	0.254% (inactive)
CC1CCN(S(=O)(=O)c2nnc(NC(=O)COc3ccccc3F)s2)CC1	-2.77% (inactive)
